# Screening results deposited in PubChem BioAssay by National Center for Advancing Translational Sciences (NCATS).
# DT40 TDP1 no CPT: qHTS for Inhibitors of human tyrosyl-DNA phosphodiesterase 1 (TDP1): qHTS in cells in absence of CPT. Potency, µM (titrated, usually from 46.2 µM), for inactives: at the highest dose activity change, negative = growth inhibition, hits mostly inhibitors. DT40 Tdp1-/- hTDP1 cells, no CPT, ATP luminescence, 48 h. 420,000 tested, 15% active; further: nearly all actives have a fitted effect of over 55% in size
#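 Camptothecin absent (DMSO only). Human TDP1-complemented DT40 knockout cells, 400 cells/well, 37 °C for minimum 48 hr; ATP measured via CellTiter-Glo, 30 min dark incubation, luminescence.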
# HT1080NT lethal: kills 2HG-producing HT-1080-NT fibrosarcoma cells; AID 686970; Potency, µM (series often up to 46.1 µM), for inactives: top-dose activity, negative = less viability, hits mostly cytotoxic; 360,000 tested, 1.6% active; HT-1080-NT fibrosarcoma viability, CellTiter-Glo ATP luminescence, 48 h;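 further: NT is the 2HG producing partner of a matched IDH1 knockdown line; 0% = DMSO-treated cells and -100% = media-only wells without cells; nearly all actives have a fitted effect of over 55% in size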
#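 Toxicity toward the 2HG-producing NT line was scored as %Activity, normalised to DMSO and no-cell wells, from CellTiter-Glo luminescence after 48 hours' treatment.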
# DT40 TDP1 CPT: DT40-hTDP1 cell growth loss with CPT. 420,000 tested, 12% active. chicken DT40 Tdp1-/-;hTDP1 cells + 20 nM CPT, ATP luminescence, 48 h. Potency, µM (top dose mostly 46.2 µM), for the others: at the top dose activity change, negative = growth inhibition, actives largely listed as inhibitors; further: nearly all actives have a fitted effect of over 55% in size
#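 Chicken DT40 Tdp1-/- cells stably complemented with human TDP1 were seeded at 400 cells/well in medium containing 20 nM camptothecin, exposed to pin-transferred compounds, and grown at 37 °C for at least 48 hr. Viability was read as ATP luminescence.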
# KB-V1 MDR tox: kills drug-selected multidrug resistant KB-V1 cells; Potency, µM (top dose mostly 46.1 µM), usual class: cytotoxic; KB-V1 MDR cells viability, CellTiter-Glo, 72 h; 400,000 tested, 3.4% active; AID 1347076; further: nearly all actives have a fitted effect of over 60% in size
#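 Luminescent ATP read-out (CellTiter-Glo, 10 min) measures survival of drug-selected KB-V1 MDR cells after 72 h, 37 degrees C compound exposure. Medium: phenol-red-free DMEM, 10% FBS. Values from fitted concentration-response curves.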
# HT1080 IDH1KD tx: HT-1080 IDH1 knockdown cell toxicity (counter line). 360,000 tested, 2% active. HT-1080 IDH1 knockdown viability, ATP luminescence, 48 h. Potency, µM (highest dose often 46.1 µM), inactives show at the highest dose activity, negative = toxicity, actives largely listed as cytotoxic;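 further: 0% = DMSO wells and -100% = cell-free medium wells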
#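 In this qHTS, HT-1080 cells depleted of IDH1 are exposed for 48 h at 37 °C to compound titrations. Toxicity is scored from CellTiter-Glo luminescence, with DMSO as full viability and medium alone as none.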
# KB-3-1 cytotox: KB-3-1 parental cell cytotoxicity; 400,000 tested, 1.4% active; Potency, µM (highest dose often 46.1 µM), most hits filed as cytotoxic; AID 1347075; KB-3-1 viability, CellTiter-Glo ATP luminescence, 72 h; further: nearly all actives have a fitted effect of over 60% in size
#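 Luminescent ATP read-out (CellTiter-Glo) measures survival of drug-naive KB-3-1 cells after 72 h compound exposure at 37 °C. Titration series was screened from lowest to highest concentration, with DMSO vehicle plates as background controls.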
# Starred values were filed as active, the others as inactive; i = inactive; u = inconclusive; x = no result shown; ! = a repeat was not active; [ ] = remark or other dose. Only some compounds are listed: those with a hit (about 19% of all), similar ones and a draw of the others. The call rests on the fitted dose curve; in most records, active means well fitted curve in the direction sought with a large enough effect; inconclusive means small, poorly fitted or top-dose-only effect, or another doubt; inactive means no such curve, though single readings can be large; an effect the other way counts as inactive or inconclusive. Unless noted, on the % scale 0 is the no-effect control and ±100 the full control effect; potency means the concentration at half of the fitted maximal effect.
SMILES,DT40 TDP1 no CPT,HT1080NT lethal,DT40 TDP1 CPT,KB-V1 MDR tox,HT1080 IDH1KD tx,KB-3-1 cytotox
CCc1cccc(NC(=O)CCNS(=O)(=O)c2ccc3c(c2)CCN3C(C)=O)c1,-27.3%,x,u,i,x,i
CCOc1ccc(NC(=O)Nc2ccc3snnc3c2)cc1,16.4µM*,x,u,u,x,i
O=C(NCCC1=CCCCC1)C1CCN(C(=O)N2CCOc3ccccc32)CC1,u,x,u,i,x,i
CC(=O)Nc1ccc(Nc2ccc3nonc3c2[N+](=O)[O-])cc1,u,0.5%,-22.8%,i,-0.3%,i
Cc1nc(CNS(=O)(=O)c2ccc3c(c2)CCCC3)cs1,u,-6.7%,16.4µM*,i,5.2%,i
CCCc1ccccc1OCCNS(=O)(=O)c1cc2c(cc1C)OCC(=O)N2,11.6µM*,u,14.6µM*,u,u,u
O=C(N[C@H](CO)c1ccccc1)[C@H]1O[C@@H](n2ccc(=O)[nH]c2=O)[C@H](O)[C@@H]1O,2.9%,0.0%,-8.1%,i,-0.6%,i
COc1ccc(S(=O)(=O)N2CCN3CCCC3C2)cc1 (stereo not drawn),3.5%,11.3%,-24.4%,i,23.3%,i
CCCCCCCCN1[C@@H](CC(=O)OCC)c2ccc(C(F)(F)F)cc2S1(=O)=O,25.9µM*,-6.0%,12.6µM*,u,-18.2%,i
COc1ccc2[nH]c(-c3cccc(F)c3)cc(=O)c2c1,0.231µM*,u,0.326µM*,u,0.517µM*,0.411µM*
Cc1c(-n2cc(C(=O)c3cc(F)ccc3O)cc(C#N)c2=O)c(=O)n(-c2ccccc2)n1C,-9.6%,0.2%,4.0%,i,2.5%,i
CCc1ccccc1NC(=O)Cn1nnc(C(=O)NCc2cccc(OC)c2)c1N,u,-2.9%,u,u,u,7.31µM*
Nc1c(C(=O)Nc2cccc(F)c2)c2ccccn2c1C(=O)c1ccccc1,-21.4%,x,-15.8%,i,x,i
COc1ccc(C(=O)NCC(=O)N2CC=C(c3ccccc3)CC2)cc1OC,25.9µM*,-0.8%,u,i,1.1%,i
O=C(N/N=C/C(Br)=C/c1ccccc1)c1ccncc1,1.64µM*,-18.6%,1.64µM*,i,u,i
Cc1cc(C)c(NC(=O)c2cccs2)c(C)c1NC(=O)c1cccs1,-0.2%,-2.3%,-2.8%,i,-9.5%,i
CCn1c(C2CC(=O)N(Cc3ccccc3)C2)nc2ccccc21 (stereo not drawn),-7.5%,8.2%,-15.3%,i,10.7%,i
O=C(N/N=C/C=C\c1ccccc1[N+](=O)[O-])c1cc(-c2ccc3ccccc3c2)n[nH]1,18.4µM*,13µM*,u,i,14.6µM*,i
CCN(C(=O)c1cc(S(=O)(=O)N2CCc3ccccc32)cn1C)c1cccc(C)c1,13µM*,x,u,x,x,x
COC(=O)C1=CN(c2ccc(C)cc2)C(N)=C(C#N)C1c1ccc(OC)cc1 (stereo not drawn),u,-28.2%,u,23.1µM*,u,23.1µM*
Cc1ccccc1N1CCN(S(=O)(=O)c2ccccc2)CC1,u,1.1%,-28.4%,20.6µM*!,-5.2%,u
COCC1CCN(C(=O)c2cc(COc3cc(C)c(Cl)c(C)c3)on2)C1 (stereo not drawn),2.5%,-1.3%,u,i,4.2%,i
COc1ccc(NS(=O)(=O)c2cccc(C(=O)NCc3ccccn3)c2)cc1,-13.4%,10.4%,-23.2%,i,-0.1%,i
COc1ccc(N2C(=S)NC(C)(C)CC2(C)c2ccc(OC(C)=O)cc2OC(C)=O)cc1 (stereo not drawn),9.9%,-6.6%,13.5%,i,7.0%,i
NC(=O)C1=C[C@@H](c2ccc(Br)cc2)C[C@@H](OCc2ccc(CO)cc2)O1,u,-2.2%,u,i,0.3%,i
SMILES,DT40 TDP1 no CPT,HT1080NT lethal,DT40 TDP1 CPT,KB-V1 MDR tox,HT1080 IDH1KD tx,KB-3-1 cytotox
O=C(CCSCCC(=O)Nc1c(F)c(F)c(F)c(F)c1F)Nc1c(F)c(F)c(F)c(F)c1F,u,1.3%,-18.7%,i,-1.7%,i
COc1ccc(C2CC(=O)N(CC(=O)Nc3ccc(C)c(Cl)c3)c3ccccc3S2)cc1OC (stereo not drawn),x,x,x,18.4µM*,x,u
CCCOc1ccc(C(=O)NC(=S)Nc2nc(C)c(C(=O)N(C)C)s2)cc1,-15.1%,u,-24.6%,20.6µM*,-19.5%,i
S=C(N/N=C/c1ccc2ncccc2c1)Nc1ccccc1,20.6µM*,16.0%,23.1µM*,i,10.7%,i
Cc1cc2nc(-c3ccccc3)c(Cc3ccsc3)n2c(C)c1Br,14.6µM*,-26.2%,14.6µM*,i,u,u
O=C1C=C(c2cc3ccccc3s2)CCC1,-25.7%,7.3%,-17.2%,i,9.5%,i
CC(C)(C)C(=O)NC(=S)NNC(=O)c1ccc(-c2ccccc2)cc1,2.06µM*,8.2µM*,3.26µM*,9.2µM*,7.31µM*,u
CCN(CC(=O)Nc1c(F)cccc1F)C(=O)c1ccc(S(=O)(=O)NCc2ccco2)cc1,u,-1.5%,u,i,3.3%,i
COc1ccc(-c2noc(CSc3nnc(C)n3-c3ccc(C)cc3)n2)cc1OC,u,x,u,i,x,i
Cc1c(C(=O)Nc2cccc(C(F)(F)F)c2)sc2nc3n(c(=O)c12)CCC3,23.1µM*,x,23.1µM*,i,x,u
CCN(CC)S(=O)(=O)c1cccc(C(=O)Nc2cccnc2)c1,-27.7%,5.0%,u,20.6µM*,5.9%,i
